HCMV antiviral: inhibitors of human cytomegalovirus; HFF cells, HCMV-luciferase reporter, 72 h; hits give low values; activity change, negative = inhibition, % at 57.5 µM; actives 4.5% (n = 410,000); AID 1259415; in the data active = activity change below about -60%; inconclusive = no clear call, values can overlap the other calls; inactive = above about -39%
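Cell-based, HFFs, 1000 cells/well, 16 h 37C; cpds in DMSO + HCMV-luc, MOI 1 PFU/cell; 72 h 37C; OneGlo luminescence after 5 min RT; norm. to buffer vs Salinomycin 10uM.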
Marburg entry inh: Marburg virus entry inhibition | Marburg virus pseudotyped entry inhibition, cell reporter | actives 1.8% (n = 300,000) | Potency, µM (highest dose often 37.8 µM), hits mostly inhibitors | AID 540276; calls by dose curve; tested in HEK293 cells
LASV entry inh: Lassa virus entry inhibition | Lassa virus pseudotype entry inhibition, cell reporter | Potency, µM (highest dose often 37.9 µM), usual class: inhibitors | actives 1.2% (n = 300,000) | AID 540256; calls by dose curve; tested in HEK293 cells; also: nearly all actives have a fitted effect of over 50% in size
HCV inh: HCV inhibition; actives 3.4% (n = 340,000); Huh7.5.1 HCVcc-Cre infection, luciferase reporter, 44 h; Potency, µM (top dose mostly 41.8 µM), usual class: inhibitors; active = well fitted inhibition curve with a large enough effect; inconclusive = small, poorly fitted or top-dose-only effect, or another doubt; inactive = no such curve, though single readings can be large or run the other way
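1,000 cells/well; 4 h culture; + compound; + HCVcc-Cre (~0.5 moi); 44 h; luciferase substrate, RT 15 min; read 15 sec.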
FMDV inh: antivirals against foot and mouth disease virus; FMDV antiviral cell-based qHTS; Potency, µM (highest dose often 57.9 µM), actives largely listed as inhibitors; AID 1159524; actives 1.2% (n = 410,000); calls by dose curve; tested in HEK293T cells; also: read-out not given here; nearly all actives have a fitted effect of over 45% in size
Large screens that a line does not name were inactive. Sampled rows, rich in hits. Any-hit rate of the full collection: about 7.9%.

CC(/C=C/c1cccc([N+](=O)[O-])c1)=N/NC(=O)c1cccnc1	HCMV antiviral -62
O=C(NNC(=O)c1ccc([N+](=O)[O-])o1)c1ccccc1	HCMV antiviral -92, Marburg entry inh inconclusive, HCV inh inconclusive
COc1ccc(/C=N/NC(=S)Nc2cc(S(=O)(=O)N3CCOCC3)ccc2N2CCOCC2)cc1O	Marburg entry inh inconclusive, LASV entry inh inconclusive, HCV inh 10µM, FMDV inh inconclusive
COc1ccc(-n2c(C)cc(/C=N/Nc3nnc(C)n3N)c2C)cc1	Marburg entry inh inconclusive, HCV inh 11.2µM
Cc1cc(C)nc(NS(=O)(=O)c2ccc(NC(=S)NC(=O)CC(C)C)cc2)n1	Marburg entry inh inconclusive
COc1ccc(NC(=O)c2sc3nc(C)c(C(=O)Nc4ccc(C)cc4C)c(-c4sccc4C)c3c2N)cc1	Marburg entry inh inconclusive (no result: HCV inh)
CC(C)(C)C1CCC(OC(=O)C[N+]2(C)CCCCC2)CC1 (stereo unspecified)	HCMV antiviral -62
O=C(Nc1nc(-c2cccnc2)cs1)c1ccc(S(=O)(=O)N2CCOCC2)cc1	FMDV inh inconclusive
c1ccc(CNc2c3ccccc3nc3ccccc23)cc1	HCMV antiviral -100.3, HCV inh inconclusive (no result: Marburg entry inh, LASV entry inh)
NC(=O)c1ccsc1NC(=O)CSc1ccccc1F	none (no result: FMDV inh)
COc1cc(O)ccc1C1CC(=O)Nc2c1c(=O)nc(SCc1ccccc1C)n2C (stereo unspecified)	Marburg entry inh inconclusive (no result: HCV inh)
Clc1ccc(C2=NNC(=NCc3ccc4c(c3)OCO4)SC2)cc1	HCMV antiviral inconclusive, Marburg entry inh 12.6µM, LASV entry inh inconclusive
O=C(c1ccc(F)cc1)N1CCN2C(=O)c3ccccc3C12c1ccc(Cl)cc1 (stereo unspecified)	HCMV antiviral -63.6, Marburg entry inh inconclusive
Cc1cc(C)n2nc(CNC(=O)c3cccc(Cl)c3)nc2n1	none (no result: HCV inh)
COC(=O)c1sc(NC(=O)c2oc3ccccc3c2C)nc1C	LASV entry inh inconclusive
CC(C)C(=O)NC(=S)Nc1ccc(S(=O)(=O)N(C)Cc2ccccc2)cc1	Marburg entry inh inconclusive, LASV entry inh inconclusive, HCV inh inconclusive
COc1cc2c(c(OC)c1O)-c1ccc(OC)c(=O)cc1C(NC(=O)C(F)(F)F)CC2 (stereo unspecified)	HCMV antiviral -90.3, Marburg entry inh inconclusive, LASV entry inh inconclusive
CC(C(=O)Nc1ccc(OC(F)(F)F)cc1)N1Cc2ccccc2C1=O (stereo unspecified)	none (no result: Marburg entry inh, HCV inh)
COc1cc2c(cc1OC)C(c1ccc(F)cc1)N(c1ccc(F)cc1)C(=O)C2 (stereo unspecified)	none (no result: HCV inh)
Fc1cccc(Cc2noc(CN3CCCN(C4Cc5ccccc5C4)CC3)n2)c1	Marburg entry inh 11.2µM
CCOc1ccc(NC(=O)CN(C)C(=O)c2ccccc2OCc2cccc(C)c2)cc1OCC	Marburg entry inh inconclusive, LASV entry inh inconclusive, HCV inh 10µM
COc1ccc(CNc2oc(Cc3cccc4ccccc34)nc2C#N)cc1	Marburg entry inh inconclusive, LASV entry inh 17.8µM, HCV inh inconclusive
CCOC(=O)c1sc(NC(=O)CC(C)c2ccccc2)nc1C (stereo unspecified)	Marburg entry inh 5.6µM, LASV entry inh inconclusive, HCV inh inconclusive
O=C(CSc1ccccc1C(=O)O)c1ccc([N+](=O)[O-])cc1	none (no result: Marburg entry inh, LASV entry inh)
Cc1cccc(Oc2coc3cc(OCC(=O)NC4CCCCC4)ccc3c2=O)c1	FMDV inh inconclusive (no result: HCV inh)
COc1ccccc1[C@H]1/C(=C(\O)c2ccc(C)cc2)C(=O)C(=O)N1Cc1ccco1	none (no result: HCMV antiviral, LASV entry inh, HCV inh, FMDV inh)
O=c1ccnc(Nc2ccc([N+](=O)[O-])cc2)[nH]1	HCMV antiviral -71, Marburg entry inh inconclusive
CN=C1NN=C(c2cc(C)n(-c3c(C)n(C)n(-c4ccccc4)c3=O)c2C)CS1	Marburg entry inh inconclusive
CCN(CC)C1=CC(=[N+]2CCCC2)CC(C)(C)C1	HCMV antiviral -95, Marburg entry inh 1.3µM, LASV entry inh inconclusive, HCV inh inconclusive, FMDV inh inconclusive
CCN(N=O)c1ccc(C=C2C=Cc3ccccc32)cc1	Marburg entry inh inconclusive, LASV entry inh 3.98µM
C=CCn1c(SCC(=O)Nc2sccc2C(N)=O)nc2sc(CC)cc2c1=O	HCMV antiviral -77.9, Marburg entry inh 12.6µM, LASV entry inh inconclusive, HCV inh 11.2µM, FMDV inh 25.1µM
CCc1ccc(S(=O)(=O)c2cn(CC(=O)Nc3ccc(C)cc3)c3ccccc3c2=O)cc1	Marburg entry inh inconclusive (no result: HCV inh)
COCCCNC(=O)c1cc2c(-c3cccc(OC)c3)nn(C)c2s1	Marburg entry inh inconclusive, LASV entry inh inconclusive
Cc1ccc2nc(C3CCN(S(=O)(=O)c4ccc5ccccc5c4)CC3)[nH]c2c1	HCMV antiviral -80, Marburg entry inh inconclusive, LASV entry inh inconclusive, HCV inh inconclusive (no result: FMDV inh)
Cc1onc(-c2ccccc2)c1C(=O)O/N=C(\N)c1ccc([N+](=O)[O-])o1	HCV inh 11.2µM, FMDV inh inconclusive (no result: Marburg entry inh, LASV entry inh)
COc1ccc(C(NC(=O)C(C)C)c2ccc3cccnc3c2O)cc1 (stereo unspecified)	HCMV antiviral -99, Marburg entry inh inconclusive, LASV entry inh 2.5µM, HCV inh 2µM, FMDV inh inconclusive
CCOc1ccc(N(CC)C(=O)c2cc3c(s2)-c2ccc(Cl)cc2SC3)cc1	LASV entry inh inconclusive (no result: HCV inh)
Cc1cc(C(=O)CSc2ncn[nH]2)c(C)n1-c1cccc(S(=O)(=O)N2CCOCC2)c1	Marburg entry inh inconclusive, HCV inh inconclusive, FMDV inh 28µM
COc1ccc(CNCCc2ccc(Cl)cc2)cc1OCc1ccccc1	Marburg entry inh inconclusive, LASV entry inh inconclusive, HCV inh inconclusive (no result: HCMV antiviral)
Cc1ccc2c(c1)nnn2C1CCN(CC(=O)c2ccc(Cl)cc2)CC1	none
Cc1ccc2[nH]c(=O)c3cc(C(=O)N(CCCOC(C)C)Cc4ccco4)sc3c2c1	HCMV antiviral inconclusive, Marburg entry inh 10µM, HCV inh inconclusive, FMDV inh inconclusive (no result: LASV entry inh)
COC(=O)c1cc(=O)nc(NN=Cc2ccccc2)s1	none (no result: Marburg entry inh, LASV entry inh, HCV inh, FMDV inh)
COc1cccc(C=C(C#N)C(=O)c2ccccc2)c1	none (no result: Marburg entry inh, LASV entry inh, HCV inh)
Cc1cc(C)c2c(N)c3ccccc3nc2n1	HCMV antiviral -108.4, Marburg entry inh inconclusive, HCV inh inconclusive
CCOC(=O)c1sc(NC(=O)c2ccc(OC(C)=O)cc2)nc1C	HCMV antiviral -82, Marburg entry inh inconclusive, HCV inh inconclusive (no result: LASV entry inh)
Cc1ccc(C)c(S(=O)(=O)N2CCN(c3nc(-c4cccnc4)nc4ccccc34)CC2)c1	HCV inh 11µM, FMDV inh inconclusive (no result: Marburg entry inh, LASV entry inh)
O=C(OCc1cn([C@H]2CN(C(=O)c3cccs3)[C@@H](c3ccc(Cl)cc3)C[C@H]2O)nn1)c1ccccc1	none (no result: HCMV antiviral, Marburg entry inh, HCV inh, FMDV inh)
O=C(NCCn1cc(SCc2ccc(Cl)cc2)c2ccccc21)c1cccs1	LASV entry inh inconclusive (no result: HCV inh)
CCc1ccccc1N1C(=O)N(C)c2ccccc2S1(=O)=O	none (no result: Marburg entry inh, HCV inh)
CCc1nc(SCCO)c2oc3ccccc3c2n1	HCV inh 10µM
O=[N+]([O-])c1ccc(Oc2cnc3ccccc3n2)cc1	HCMV antiviral -63
COCc1ccc(O)c2ncccc12	HCMV antiviral -94.1, Marburg entry inh inconclusive, LASV entry inh inconclusive, HCV inh 5.62µM
CCN(CC)C(=O)c1ccc(-c2nnc(Nc3ccc(C(=O)NC)cc3)c3ccccc23)cc1	FMDV inh inconclusive (no result: Marburg entry inh, LASV entry inh)
COc1ccc(C(=O)NC(=S)Nc2cc3oc4ccccc4c3cc2OC)cc1	Marburg entry inh inconclusive
